The values below come from PubChem BioAssay (EPA / NIEHS).

The target in assay [1] is Myc proto-oncogene protein (Homo sapiens) (UniProt P01106). In words: ATG_Myc_CIS: Attagene CIS-FACTORIAL HepG2 Assay for human Myelocytomatosis (Myc) Proto-Oncogene Transcription Factor (AID 2282990). As to conditions: HepG2, Attagene cis-reporter transcription factor activity; actives raise or lower the signal. The gist of the method: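 Read-out: fluorescent reporter mRNA fragments resolved by capillary electrophoresis after RT-PCR. Human HepG2 liver cells carried transfected cis-element reporter units and were dosed for 24 h. Gain or loss of signal fitted relative to DMSO baseline.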
Myc proto-oncogene protein (Homo sapiens), sequence (P01106 whole entry, looked up, the tested form may be a part): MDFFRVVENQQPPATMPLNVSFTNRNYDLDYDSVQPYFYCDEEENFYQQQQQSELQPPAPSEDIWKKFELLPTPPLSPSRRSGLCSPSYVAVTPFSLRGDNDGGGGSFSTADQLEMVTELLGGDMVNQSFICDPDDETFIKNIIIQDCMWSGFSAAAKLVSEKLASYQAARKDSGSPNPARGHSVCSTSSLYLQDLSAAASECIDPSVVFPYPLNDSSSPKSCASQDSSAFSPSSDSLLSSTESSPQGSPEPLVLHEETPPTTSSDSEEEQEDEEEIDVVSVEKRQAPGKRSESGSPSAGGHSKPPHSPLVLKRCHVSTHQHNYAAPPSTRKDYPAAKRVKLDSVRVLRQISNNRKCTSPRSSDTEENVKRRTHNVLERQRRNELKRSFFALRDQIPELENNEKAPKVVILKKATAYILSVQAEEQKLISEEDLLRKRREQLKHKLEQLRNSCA

A short description of assay [2]: ATG_NRF2_ARE_CIS: Attagene CIS-FACTORIAL HepG2 Assay for human Nuclear Factor Erythroid 2 Related Factor 2 (NFR2) response to Antioxidant Response Elements (ARE) (AID 2282992). Particulars: HepG2 Attagene ARE/NRF2 reporter, transcription factor activity; actives raise or lower the signal. The gist of the method: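 Endogenous transcription factor activity read out as reporter transcript levels (RT-PCR plus capillary electrophoresis, fluorescence) in transiently transfected HepG2 cells. Measured at 24 h after dosing; gain or loss of signal fitted versus DMSO.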

Assay [3] is described as follows: ATG_Oct_MLP_CIS: Attagene CIS-FACTORIAL HepG2 Assay for human Octamer-Binding Transcription Factor (Oct) (AID 2282993). As to conditions: HepG2 Attagene cis-factorial Oct reporter, mRNA; actives raise or lower the signal. The gist of the method:
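HepG2 cells transiently transfected with cis-promoter-driven multiplexed reporter transcription units, dosed for 24 h. Reporter mRNA quantified by RT-PCR, fluorescent labelling, HpaI digestion and capillary electrophoresis; bidirectional fits versus DMSO baseline.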

The target in assay [4] is Peroxisome proliferator-activated receptor gamma (Homo sapiens) (UniProt P37231). In words: ATG_PPARg_TRANS: Attagene TRANS-FACTORIAL HepG2 Assay for human Peroxisome Proliferator-activated Receptor-gamma (PPARg) (AID 2283007; active = hit-call score of the fitted dose curve at least 0.9, where 1 is the maximum). The gist of the method:
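Chimeric NR-Gal4 transactivation is measured in transiently transfected HepG2 cells by reporter mRNA induction at 24 h. Detection uses RT-PCR with fluorescent labelling and capillary electrophoresis; DMSO defines baseline.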

The target of assay [5] is human RAR-related Orphan Receptor beta (RORb), RORB (gene 6096) (UniProt Q92753). In words: ATG_RORb_TRANS: Attagene TRANS-FACTORIAL HepG2 Assay for human RAR-related Orphan Receptor beta (RORb) (AID 2283010; active = hit-call score of the fitted dose curve at least 0.9, where 1 is the maximum). The gist of the method: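 Read-out is reporter mRNA induction, quantified by RT-PCR with fluorescent capillary electrophoresis, 24 h post-dose in transiently transfected HepG2 expressing exogenous NR-Gal4 chimera. Activity fitted upward versus DMSO.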
human RAR-related Orphan Receptor beta (RORb), RORB (gene 6096), sequence (Q92753 whole entry, looked up, the tested form may be a part): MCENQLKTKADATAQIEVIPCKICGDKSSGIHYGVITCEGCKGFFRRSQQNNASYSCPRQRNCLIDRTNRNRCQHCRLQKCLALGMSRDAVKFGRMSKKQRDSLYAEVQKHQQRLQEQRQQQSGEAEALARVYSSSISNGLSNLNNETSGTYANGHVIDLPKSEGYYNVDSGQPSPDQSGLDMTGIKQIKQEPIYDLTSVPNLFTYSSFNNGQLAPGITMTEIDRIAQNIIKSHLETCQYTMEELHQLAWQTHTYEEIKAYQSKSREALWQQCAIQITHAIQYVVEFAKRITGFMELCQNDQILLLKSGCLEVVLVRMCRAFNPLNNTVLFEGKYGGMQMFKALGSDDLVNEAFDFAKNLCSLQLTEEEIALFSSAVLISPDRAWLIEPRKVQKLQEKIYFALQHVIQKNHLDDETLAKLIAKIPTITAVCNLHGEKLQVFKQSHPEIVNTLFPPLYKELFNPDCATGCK

Assay [6] deals with Cellular tumor antigen p53 (Homo sapiens) (UniProt P04637). In words: ATG_p53_CIS: Attagene CIS-FACTORIAL HepG2 Assay for human p53 Transcription Factor (AID 2282994). As to conditions: HepG2 p53 cis-element reporter, Attagene mRNA; actives raise or lower the signal. The gist of the method:
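Endogenous p53 activity read in transiently transfected HepG2 from a cis-element-driven reporter transcript after 24 h exposure. RNA reverse-transcribed, PCR-amplified, fluorescently labelled and sized by capillary electrophoresis; gain or loss fitted against DMSO baseline.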

The nature of assay [7]: BSK_3C_TissueFactor: BioMAP Diversity Plus: 3C Assay for Tissue Factor Biomarker Activity (AID 2282997). Particulars: BioMAP 3C HUVEC, tissue factor biomarker readout; actives raise or lower the signal. The gist of the method:
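Tissue Factor measured by ELISA, 24 h after treatment of primary HUVEC in the BioMAP 3C setting.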

Assay [8] is described as follows: BSK_3C_uPAR: BioMAP Diversity Plus: 3C Assay for Urokinase-type plasminogen activator receptor (uPAR) Biomarker Activity (AID 2282998). As to conditions: BioMAP 3C HUVEC, uPAR biomarker ELISA; actives raise or lower the signal. The gist of the method:
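Human umbilical vein endothelial primary cells were exposed to test chemical for 24 h. Cell-surface uPAR was then quantified by ELISA, and responses were fitted bidirectionally against DMSO as negative control and baseline.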

A short description of assay [9]: BSK_3C_VCAM1: BioMAP Diversity Plus: 3C Assay for Vascular cell adhesion molecule 1 (VCAM1) Biomarker Activity (AID 2282999). As to conditions: BioMAP 3C HUVEC, VCAM1 ELISA, cytokine-stimulated; actives raise or lower the signal. The gist of the method:
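HUVEC primary cells, 24 h compound exposure; VCAM-1 by ELISA; gain/loss of signal fitted bidirectionally vs DMSO baseline.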
(In general: In an ELISA, binding on a coated surface is turned into a signal by an enzyme label.)

Assay [10] can be described thus: BSK_4H_Eotaxin3: BioMAP Diversity Plus: 4H Assay for Eotaxin 3 Biomarker Activity (AID 2283000).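 Also: CCL26 protein level quantified by ELISA in parallel with SRB cytotoxicity check.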 Particulars: primary human endothelial cells (HUVEC); actives raise or lower the signal. The gist of the method: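 Eotaxin-3 (CCL26) levels were measured by ELISA in HUVEC primary cultures 24 h post-dosing. Gain or loss of signal was fitted in both directions, with DMSO serving as baseline and negative control.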

For assay [11], the target named is human Peroxisome Proliferator-activated Receptor alpha (PPARa), PPARA (gene 5465) (UniProt Q07869). In words: ATG_PPARa_TRANS: Attagene TRANS-FACTORIAL HepG2 Assay for human Peroxisome Proliferator-activated Receptor alpha (PPARa) (AID 2283001; active = hit-call score of the fitted dose curve at least 0.9, where 1 is the maximum;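 as to AC50: potency for gain of reporter signal over DMSO so agonist or activator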). The gist of the method:
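HepG2, transient MRTU transfection, 24 h treatment. RT-PCR → FAM labelling → capillary electrophoresis. Fit vs DMSO, positive direction.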

Assay [12] deals with human Peroxisome Proliferator-activated Receptor delta (PPARd), PPARD (gene 5467) (UniProt Q03181). In words: ATG_PPARd_TRANS: Attagene TRANS-FACTORIAL HepG2 Assay for human Peroxisome Proliferator-activated Receptor delta (PPARd) (AID 2283002; active = hit-call score of the fitted dose curve at least 0.9, where 1 is the maximum). The gist of the method:
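Read-out: reporter mRNA induction, quantified by fluorescent RT-PCR products resolved by capillary electrophoresis. Human HepG2 liver cells carried transiently transfected Gal4-UAS reporter constructs with chimeric NR-Gal4 fusions. Cells were dosed for 24 h; DMSO served as baseline.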

Read-out in assay [13]: Intercellular Adhesion Molecule 1 (ICAM1), ICAM1 (gene 3383)
In words: BSK_3C_ICAM1: BioMAP Diversity Plus: 3C Assay for Intercellular Adhesion Molecule 1 (ICAM1) Biomarker Activity (AID 2283003). Particulars: primary human endothelial cells (HUVEC); actives raise or lower the signal. The gist of the method:
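ELISA readout of ICAM1 in human umbilical vein endothelial cells in the 3C system, taken 24 h post-dose. Gain or loss of signal versus DMSO was fitted in both directions, with SRB total-protein staining run in parallel.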

Assay [14] is described as follows: BSK_3C_Proliferation: Cell Proliferation Assessment in the BioMAP Diversity Plus: 3C Assay (AID 2283006).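 As to AC50: potency may reflect either rise or fall in cell number versus DMSO.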 As to conditions: primary human endothelial cells (HUVEC). The gist of the method: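 Proliferation as total protein: sulforhodamine B (0.1%) stain of TCA-fixed subconfluent human umbilical vein endothelial cells, absorbance 560 nm, 48 h after dosing. Activity fitted in both directions against DMSO baseline.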

Assay [15] concerns the target Nuclear receptor subfamily 1 group I member 2 (Homo sapiens) (UniProt O75469). In words: ATG_PXR_TRANS: Attagene TRANS-FACTORIAL HepG2 Assay for human Pregnane X Receptor (PXR) (AID 2283008; active = hit-call score of the fitted dose curve at least 0.9, where 1 is the maximum). The gist of the method: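 Transactivation by exogenous PXR–GAL4 fusion measured as reporter transcript induction after 24 h compound treatment of transfected human HepG2 cells. Read-out via RT-PCR and capillary electrophoresis of labelled fragments, fitted upward relative to DMSO.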

Assay [16] can be described thus: ATG_NF_kB_CIS: Attagene CIS-FACTORIAL HepG2 Assay for human Nuclear Factor Kappa B (NF-kB) (AID 2282991). Particulars: HepG2 Attagene cis-factorial NF-kB reporter mRNA; actives raise or lower the signal. The gist of the method:
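DMSO served as negative control and baseline for bidirectional curve fitting. Transiently transfected HepG2 cells were dosed for 24 h, then reporter transcripts were measured by RT-PCR with capillary electrophoresis detection.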

For assay [17], the target named is human Retinoic Acid Receptor beta (RARb), RARB (gene 5915) (UniProt P10826). In words: ATG_RARb_TRANS: Attagene TRANS-FACTORIAL HepG2 Assay for human Retinoic Acid Receptor beta (AID 2283004; active = hit-call score of the fitted dose curve at least 0.9, where 1 is the maximum). The gist of the method: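 HepG2 cells were transiently transfected with GAL4-UAS reporter units that report activity of exogenous chimeric NR-Gal4 proteins, then exposed to compound for 24 h. Reporter mRNA was quantified by RT-PCR with capillary electrophoresis fluorescence, as gain of signal over DMSO.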
human Retinoic Acid Receptor beta (RARb), RARB (gene 5915), sequence (P10826 whole entry, looked up, the tested form may be a part): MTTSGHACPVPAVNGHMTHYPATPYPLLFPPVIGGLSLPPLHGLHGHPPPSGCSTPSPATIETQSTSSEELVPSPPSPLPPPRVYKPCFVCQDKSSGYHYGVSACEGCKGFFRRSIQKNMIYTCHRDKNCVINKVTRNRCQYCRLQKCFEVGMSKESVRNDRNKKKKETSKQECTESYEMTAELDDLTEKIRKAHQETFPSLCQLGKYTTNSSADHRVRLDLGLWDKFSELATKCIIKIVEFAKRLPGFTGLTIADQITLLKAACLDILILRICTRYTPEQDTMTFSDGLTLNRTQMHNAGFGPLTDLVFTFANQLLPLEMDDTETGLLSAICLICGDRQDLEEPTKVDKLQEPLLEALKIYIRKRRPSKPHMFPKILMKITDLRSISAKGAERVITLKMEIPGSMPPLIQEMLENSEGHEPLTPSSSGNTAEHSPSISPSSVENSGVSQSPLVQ

For assay [18], the target named is Retinoic acid receptor alpha (Homo sapiens) (UniProt P10276). In words: ATG_RARa_TRANS: Attagene TRANS-FACTORIAL HepG2 Assay for human Retinoic Acid Receptor alpha (RARa) (AID 2283005; active = hit-call score of the fitted dose curve at least 0.9, where 1 is the maximum). The gist of the method: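 HepG2 transiently transfected with multiplex GAL4-UAS reporter units including a human RARa–GAL4 chimera; 24 h compound exposure. Reporter mRNA quantified by RT-PCR, 6-FAM labeling and capillary electrophoresis; gain of signal versus DMSO.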
Retinoic acid receptor alpha (Homo sapiens), sequence (P10276 whole entry, looked up, the tested form may be a part): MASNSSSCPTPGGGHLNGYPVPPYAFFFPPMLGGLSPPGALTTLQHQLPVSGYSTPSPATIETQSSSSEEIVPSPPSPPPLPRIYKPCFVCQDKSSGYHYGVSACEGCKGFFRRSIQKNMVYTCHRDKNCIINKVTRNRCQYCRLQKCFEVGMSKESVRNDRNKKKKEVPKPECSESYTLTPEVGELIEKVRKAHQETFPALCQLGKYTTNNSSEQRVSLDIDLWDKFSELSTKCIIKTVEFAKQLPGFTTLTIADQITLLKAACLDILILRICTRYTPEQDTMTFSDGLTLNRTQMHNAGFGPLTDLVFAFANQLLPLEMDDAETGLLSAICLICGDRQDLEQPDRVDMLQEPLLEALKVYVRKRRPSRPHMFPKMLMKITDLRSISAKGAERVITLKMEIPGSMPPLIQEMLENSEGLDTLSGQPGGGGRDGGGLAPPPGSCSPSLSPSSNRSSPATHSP

Assay [19] addresses human Retinoic Acid Receptor gamma (RARg), RARG (gene 5916) (UniProt P13631). In words: ATG_RARg_TRANS: Attagene TRANS-FACTORIAL HepG2 Assay for human Retinoic Acid Receptor gamma (RARg) (AID 2283009; active = hit-call score of the fitted dose curve at least 0.9, where 1 is the maximum). The gist of the method: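 Transactivation of exogenous RARg-Gal4 fusion measured as reporter transcript induction after 24 h in transfected HepG2 cells. RNA reverse-transcribed, amplified, fluorescently labeled and resolved by capillary electrophoresis; increase relative to DMSO.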

Results filed as inconclusive are left out. A structure can be active in one record and inactive in another. The source made the active and inactive calls. The calls were made as follows, unless noted: active = hit-call score of the fitted dose curve at least 0.9, where 1 is the maximum; inactive = score below 0.9.

Peroxisome proliferator-activated receptor gamma (Homo sapiens), sequence (P37231 whole entry, looked up, the tested form may be a part): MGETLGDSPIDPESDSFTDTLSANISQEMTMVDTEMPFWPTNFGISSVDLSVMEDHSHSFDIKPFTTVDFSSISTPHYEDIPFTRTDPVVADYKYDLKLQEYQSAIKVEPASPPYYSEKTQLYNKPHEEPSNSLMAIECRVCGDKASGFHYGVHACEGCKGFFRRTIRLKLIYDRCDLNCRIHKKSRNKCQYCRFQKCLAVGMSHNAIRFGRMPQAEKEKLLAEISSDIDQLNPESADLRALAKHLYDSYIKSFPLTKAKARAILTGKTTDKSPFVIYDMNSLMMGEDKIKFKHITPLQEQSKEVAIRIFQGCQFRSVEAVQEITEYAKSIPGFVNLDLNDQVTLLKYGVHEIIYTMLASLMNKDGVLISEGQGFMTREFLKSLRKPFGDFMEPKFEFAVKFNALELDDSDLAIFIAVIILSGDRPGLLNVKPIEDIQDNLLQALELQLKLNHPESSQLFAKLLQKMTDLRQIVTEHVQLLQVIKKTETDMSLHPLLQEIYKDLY
human Peroxisome Proliferator-activated Receptor delta (PPARd), PPARD (gene 5467), sequence (Q03181 whole entry, looked up, the tested form may be a part): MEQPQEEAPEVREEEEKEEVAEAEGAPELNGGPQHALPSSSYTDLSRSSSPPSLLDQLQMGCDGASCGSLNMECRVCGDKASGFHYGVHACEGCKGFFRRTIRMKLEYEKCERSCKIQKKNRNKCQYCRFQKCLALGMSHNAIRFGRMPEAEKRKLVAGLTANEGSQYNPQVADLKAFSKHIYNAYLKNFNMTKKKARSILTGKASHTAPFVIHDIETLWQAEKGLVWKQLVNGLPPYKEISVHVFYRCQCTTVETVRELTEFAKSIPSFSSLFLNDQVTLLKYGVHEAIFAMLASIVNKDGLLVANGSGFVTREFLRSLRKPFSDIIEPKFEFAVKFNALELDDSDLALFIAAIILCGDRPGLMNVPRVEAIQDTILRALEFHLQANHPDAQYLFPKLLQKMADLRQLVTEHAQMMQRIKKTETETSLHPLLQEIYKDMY
human Peroxisome Proliferator-activated Receptor alpha (PPARa), PPARA (gene 5465), sequence (Q07869 whole entry, looked up): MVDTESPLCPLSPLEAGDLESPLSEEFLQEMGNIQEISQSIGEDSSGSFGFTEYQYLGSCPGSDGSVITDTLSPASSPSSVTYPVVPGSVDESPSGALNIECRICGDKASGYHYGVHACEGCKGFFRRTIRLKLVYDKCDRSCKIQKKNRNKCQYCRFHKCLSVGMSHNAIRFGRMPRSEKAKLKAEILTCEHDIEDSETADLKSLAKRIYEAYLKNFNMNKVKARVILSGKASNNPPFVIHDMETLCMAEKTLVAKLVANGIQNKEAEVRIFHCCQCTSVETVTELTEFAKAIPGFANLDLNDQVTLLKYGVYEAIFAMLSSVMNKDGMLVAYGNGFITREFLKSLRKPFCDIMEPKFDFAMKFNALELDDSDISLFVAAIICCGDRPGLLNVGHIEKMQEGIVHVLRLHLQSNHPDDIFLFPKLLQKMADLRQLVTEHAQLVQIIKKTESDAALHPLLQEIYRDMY
Cellular tumor antigen p53 (Homo sapiens), sequence (P04637 whole entry, looked up): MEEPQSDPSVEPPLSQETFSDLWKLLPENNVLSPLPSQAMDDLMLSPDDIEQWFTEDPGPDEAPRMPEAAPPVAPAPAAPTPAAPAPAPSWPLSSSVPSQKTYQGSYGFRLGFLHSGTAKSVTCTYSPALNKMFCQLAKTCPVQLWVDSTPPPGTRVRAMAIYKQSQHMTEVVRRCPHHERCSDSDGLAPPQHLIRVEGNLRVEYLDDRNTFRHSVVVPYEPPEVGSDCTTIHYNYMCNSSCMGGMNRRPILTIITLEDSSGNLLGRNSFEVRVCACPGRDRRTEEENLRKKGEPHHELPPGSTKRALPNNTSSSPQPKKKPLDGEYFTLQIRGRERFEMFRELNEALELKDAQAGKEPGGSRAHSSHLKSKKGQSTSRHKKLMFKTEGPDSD
Nuclear receptor subfamily 1 group I member 2 (Homo sapiens), sequence (O75469 whole entry, looked up, the tested form may be a part): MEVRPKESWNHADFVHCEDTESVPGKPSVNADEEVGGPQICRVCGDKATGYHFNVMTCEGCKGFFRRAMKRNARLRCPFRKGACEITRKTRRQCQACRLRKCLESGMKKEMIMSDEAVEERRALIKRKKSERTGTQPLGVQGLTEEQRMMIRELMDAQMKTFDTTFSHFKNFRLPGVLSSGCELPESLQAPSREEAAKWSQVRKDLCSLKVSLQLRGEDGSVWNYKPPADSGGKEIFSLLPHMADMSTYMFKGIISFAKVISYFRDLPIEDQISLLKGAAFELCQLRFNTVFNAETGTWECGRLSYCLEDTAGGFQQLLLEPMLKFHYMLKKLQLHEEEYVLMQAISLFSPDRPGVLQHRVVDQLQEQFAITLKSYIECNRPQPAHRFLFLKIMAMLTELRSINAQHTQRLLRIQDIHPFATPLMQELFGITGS
human Retinoic Acid Receptor gamma (RARg), RARG (gene 5916), sequence (P13631 whole entry, looked up, the tested form may be a part): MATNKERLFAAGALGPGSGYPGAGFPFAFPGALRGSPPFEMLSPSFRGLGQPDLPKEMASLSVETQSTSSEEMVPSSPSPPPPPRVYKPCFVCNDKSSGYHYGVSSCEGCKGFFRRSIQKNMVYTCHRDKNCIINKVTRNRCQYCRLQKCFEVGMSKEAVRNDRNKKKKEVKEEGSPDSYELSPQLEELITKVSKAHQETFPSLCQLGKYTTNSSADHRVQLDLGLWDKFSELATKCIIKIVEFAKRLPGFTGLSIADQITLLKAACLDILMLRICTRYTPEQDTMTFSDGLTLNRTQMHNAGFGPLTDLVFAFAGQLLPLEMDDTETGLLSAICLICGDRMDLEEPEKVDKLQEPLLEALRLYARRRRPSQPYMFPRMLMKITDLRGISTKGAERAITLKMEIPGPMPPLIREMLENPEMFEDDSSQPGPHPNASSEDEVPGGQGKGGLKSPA

One may read the AC50 as the concentration at which the activity in the assay is half-maximal. `ClCc1ccccc1Cl`: the call in assay [1], in assay [4] and in assay [5] was inactive. The values for the AC50 in assay [2] and in assay [3] were 12.4 µM (active) and 74.7 µM (active), respectively.

On to `Oc1c(Cl)cc(Cl)cc1Cl`, for which the outcome in assay [1], in assay [3], in assay [6], in assay [7], in assay [8] and in [9] was inactive. Further, the result in assay [10], in assay [12], in assay [13], in [14] and in assay [15] was inactive. Besides, the results for the AC50 in [11] and in assay [4] were 15.9 µM (active) and 42.5 µM (active), respectively.

As for `NNCCO`, the compound was classed as inactive in assay [1], in assay [2], in [3] and in assay [15].

For `CCOc1ccc(N)cc1`, the compound was classed as inactive in assay [1], in assay [16], in assay [2], in assay [3], in assay [6] and in assay [11]. In addition, in assay [17], the result was inactive.

As to `CC(C)(C#N)N=NC(C)(C)C#N`, the outcome in [1], in assay [2], in assay [3], in assay [6] and in assay [15] was inactive.

Consider `N#Cc1ccccc1Cl`, for which the outcome in assay [1], in assay [16], in [2], in assay [3], in assay [6] and in assay [11] was inactive. The result in assay [12], in assay [18] and in assay [5] was inactive.

With `Cc1cc(Cl)ccc1OC(C)C(=O)O` (centres undefined), the result in [1], in [16], in assay [2], in assay [3], in [6] and in [7] was inactive. Further, the result in assay [8], in assay [9], in [10], in [11], in assay [12] and in [13] was inactive. For the same compound, the result in [14], in [19] and in [5] was inactive. Also, the AC50 in assay [4] is 71.4 µM (active).

On to `N#CCC#N`, for which the compound was classed as inactive in assay [1], in assay [16], in assay [2], in assay [3], in assay [6] and in [11]. Also, the result in [12], in [18], in [4] and in assay [15] was inactive.

For the compound `CCCCOC(=O)COC(=O)c1ccccc1C(=O)OCCCC`, the call in assay [1], in [2], in [3], in assay [6], in [7] and in assay [8] was inactive. Further, the outcome in [9], in assay [10], in assay [11], in assay [12], in assay [13] and in [14] was inactive. The AC50 was 26.1 µM (active) in [14], 51.4 µM (active) in [4] and 27.4 µM (active) in [15].

With `CN(C)C(=S)S`, the compound was called inactive in assay [1], in assay [3], in assay [7], in assay [8], in [9] and in assay [10]. The outcome in assay [13], in assay [14] and in [15] was inactive. The AC50 in assay [2] is 26.8 µM (active).

In the case of `O=C(CBr)c1ccc(O)cc1`, the outcome in [1], in assay [3], in [6], in [4] and in [15] was inactive. In assay [2], the AC50 is 41.5 µM (active).

With `Nc1nc(=S)[nH][nH]1`, the result in assay [1], in assay [16], in assay [2], in assay [3], in assay [6] and in assay [11] was inactive. The call in [4] and in assay [15] was inactive.

As for `CC(C)CC(C)(c1ccc(O)cc1)c1ccc(O)cc1`, the compound was called inactive in assay [1], in assay [16], in assay [12], in [17], in assay [18] and in assay [19]. The AC50 was 11.1 µM (active) in assay [2]; 17 µM (active) in assay [3]; 11.1 µM (active) in [6]; 11.1 µM (active) in [4]; 1.47 µM (active) in [15].
